The first experiment addresses T1, EHF (Homo sapiens, UniProt Q9NZC4 1-300).
T1 sequence: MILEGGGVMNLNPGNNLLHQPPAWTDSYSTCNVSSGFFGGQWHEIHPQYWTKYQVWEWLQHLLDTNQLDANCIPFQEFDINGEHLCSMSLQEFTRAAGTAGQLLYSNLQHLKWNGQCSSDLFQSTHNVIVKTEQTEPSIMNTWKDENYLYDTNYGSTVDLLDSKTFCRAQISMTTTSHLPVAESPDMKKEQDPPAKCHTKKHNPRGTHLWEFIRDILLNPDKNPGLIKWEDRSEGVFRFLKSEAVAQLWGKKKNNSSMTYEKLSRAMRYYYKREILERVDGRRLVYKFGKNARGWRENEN
The experiment in a line: DAPPL (digital affinity profiling via proximity ligation, sequencing); 10 mM Tris-HCl pH 7.5, 50 mM NaCl, 1 mM DTT, 4% glycerol, room temperature, 30 min; GST-TFs on glutathione beads, 16-mer random dsDNA library, 0.1% formaldehyde crosslink after washing; high values mean tight binding. The conditions noted are these: protein: recombinant; tags: N-terminal GST; dsDNA, one strand shown. The essentials:
(§1)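 Human transcription factors carrying a GST fusion were produced in yeast, bound to glutathione beads, tagged with DNA barcodes and pooled together with a tag-only sample. Each pool was held with 200 nmole of a random double-stranded 16-mer DNA library in Tris/NaCl/DTT/glycerol buffer for 30 min at room temperature, then washed, crosslinked in 0.1% formaldehyde, proximity-ligated with BsaI/T4 ligase (1 h, 37 °C), PCR-amplified and sequenced on an Illumina NextSeq500. Binding signal is the read frequency of each hexamer for a given factor divided by its frequency in the tag-only sample.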
On to CACCCT, for which the binding signal is 1.02 fold enrichment (6-mer frequency, TF over GST control).
On the same count and under the same terms, the result for TGCGGA reads 1.37 fold enrichment (6-mer frequency, TF over GST control).
CTCACC: the binding signal is 1.24 fold enrichment (6-mer frequency, TF over GST control).
Consider GCCACT, for which the binding signal was 1.1 fold enrichment (6-mer frequency, TF over GST control).
Still for that read-out and setting: with TGTCAC the figure was 1.22 fold enrichment (6-mer frequency, TF over GST control).
On to GCTACA, for which the binding signal is 1.21 fold enrichment (6-mer frequency, TF over GST control).
The same measure, in the same setting: the result for CCACAT reads 1.21 fold enrichment (6-mer frequency, TF over GST control).
Still for that read-out and setting: with CACAAC the figure was 1.21 fold enrichment (6-mer frequency, TF over GST control); with GGCCTC, 1.21 fold enrichment (6-mer frequency, TF over GST control).
On the same count and under the same terms, with GCTACC the figure was 1.09 fold enrichment (6-mer frequency, TF over GST control); with ACAACC, 1.29 fold enrichment (6-mer frequency, TF over GST control).
As to CAACAT, the binding signal was 1.23 fold enrichment (6-mer frequency, TF over GST control).
With CAAACT, the binding signal was 1.15 fold enrichment (6-mer frequency, TF over GST control).
On the same count and under the same terms, the result for TGCATG reads 1.15 fold enrichment (6-mer frequency, TF over GST control).
The same measure, in the same setting: the result for GTCCTT reads 1.28 fold enrichment (6-mer frequency, TF over GST control); that for GGATGC, 1.24 fold enrichment (6-mer frequency, TF over GST control); that for AGCGAC, 1.23 fold enrichment (6-mer frequency, TF over GST control).
Same read-out and setting: with AACCGG the figure was 1.5 fold enrichment (6-mer frequency, TF over GST control); with ACCTGA, 1.09 fold enrichment (6-mer frequency, TF over GST control); with CCCGGC, 1.06 fold enrichment (6-mer frequency, TF over GST control).
On to CCGCCG, for which the binding signal is 1.34 fold enrichment (6-mer frequency, TF over GST control).
For the sequence CGTATC, the binding signal is 1.25 fold enrichment (6-mer frequency, TF over GST control).
On the same count and under the same terms, with CACACT the figure was 1.2 fold enrichment (6-mer frequency, TF over GST control); with TGGCAG, 1.11 fold enrichment (6-mer frequency, TF over GST control); with GTCCTC, 1.28 fold enrichment (6-mer frequency, TF over GST control).
As for GACTAC, the binding signal is 1.12 fold enrichment (6-mer frequency, TF over GST control).
Regarding CCAACA, the binding signal was 1.12 fold enrichment (6-mer frequency, TF over GST control).
On the same count and under the same terms, the result for GTACAA reads 1.26 fold enrichment (6-mer frequency, TF over GST control); that for TGCACC, 1.25 fold enrichment (6-mer frequency, TF over GST control); that for CCCCCG, 1.1 fold enrichment (6-mer frequency, TF over GST control).
Still for that read-out and setting: with CGACAC the figure was 1.19 fold enrichment (6-mer frequency, TF over GST control); with CTGTCC, 1.36 fold enrichment (6-mer frequency, TF over GST control).
Still for that read-out and setting: the result for GCACCC reads 1.01 fold enrichment (6-mer frequency, TF over GST control); that for GACATC, 1.35 fold enrichment (6-mer frequency, TF over GST control); that for CACATA, 1.13 fold enrichment (6-mer frequency, TF over GST control).
With CGTACC, the binding signal was 1.15 fold enrichment (6-mer frequency, TF over GST control).
Same read-out and setting: the result for GCTTGG reads 1.05 fold enrichment (6-mer frequency, TF over GST control); that for ACACAC, 1.23 fold enrichment (6-mer frequency, TF over GST control).
Turning to TGCGAC, the binding signal was 1.13 fold enrichment (6-mer frequency, TF over GST control).
The same measure, in the same setting: the result for CCGTCA reads 1.16 fold enrichment (6-mer frequency, TF over GST control).

Another experiment deals with SPI1 (Homo sapiens, UniProt P17947 1-270). The experiment is described as above. The conditions noted are these: protein: recombinant; tags: N-terminal GST; dsDNA, one strand shown. The essentials: as §1
On to CACCCT, for which the binding signal was 1.07 fold enrichment (6-mer frequency, TF over GST control).
The same measure, in the same setting: the result for TGCGGA reads 1.85 fold enrichment (6-mer frequency, TF over GST control); that for CTCACC, 1.24 fold enrichment (6-mer frequency, TF over GST control).
Still for that read-out and setting: with GCCACT the figure was 1.17 fold enrichment (6-mer frequency, TF over GST control); with TGTCAC, 1.21 fold enrichment (6-mer frequency, TF over GST control); with GCTACA, 1.2 fold enrichment (6-mer frequency, TF over GST control).
Same read-out and setting: with CCACAT the figure was 1.07 fold enrichment (6-mer frequency, TF over GST control); with CACAAC, 1.21 fold enrichment (6-mer frequency, TF over GST control).
On to GGCCTC, for which the binding signal is 1.11 fold enrichment (6-mer frequency, TF over GST control).
On the same count and under the same terms, with GCTACC the figure was 1.11 fold enrichment (6-mer frequency, TF over GST control); with ACAACC, 1.2 fold enrichment (6-mer frequency, TF over GST control); with CAACAT, 1.06 fold enrichment (6-mer frequency, TF over GST control).
Same read-out and setting: the result for CAAACT reads 1.12 fold enrichment (6-mer frequency, TF over GST control); that for TGCATG, 1.02 fold enrichment (6-mer frequency, TF over GST control).
Still for that read-out and setting: the result for GTCCTT reads 1.29 fold enrichment (6-mer frequency, TF over GST control); that for GGATGC, 1.11 fold enrichment (6-mer frequency, TF over GST control); that for AGCGAC, 1.06 fold enrichment (6-mer frequency, TF over GST control).
Regarding AACCGG, the binding signal was 1.7 fold enrichment (6-mer frequency, TF over GST control).
Still for that read-out and setting: with ACCTGA the figure was 1.01 fold enrichment (6-mer frequency, TF over GST control); with CCCGGC, 1.13 fold enrichment (6-mer frequency, TF over GST control); with CCGCCG, 1.27 fold enrichment (6-mer frequency, TF over GST control).
On the same count and under the same terms, the result for CGTATC reads 1.11 fold enrichment (6-mer frequency, TF over GST control); that for CACACT, 1.16 fold enrichment (6-mer frequency, TF over GST control); that for TGGCAG, 1.1 fold enrichment (6-mer frequency, TF over GST control).
Still for that read-out and setting: the result for GTCCTC reads 1.25 fold enrichment (6-mer frequency, TF over GST control); that for GACTAC, 1.12 fold enrichment (6-mer frequency, TF over GST control).
Consider CCAACA, for which the binding signal is 1.01 fold enrichment (6-mer frequency, TF over GST control).
Same read-out and setting: with GTACAA the figure was 1.06 fold enrichment (6-mer frequency, TF over GST control); with TGCACC, 1.16 fold enrichment (6-mer frequency, TF over GST control).
Same read-out and setting: with CCCCCG the figure was 1.08 fold enrichment (6-mer frequency, TF over GST control); with CGACAC, 1.2 fold enrichment (6-mer frequency, TF over GST control).
Take CTGTCC: the binding signal was 1.25 fold enrichment (6-mer frequency, TF over GST control).
Still for that read-out and setting: the result for GCACCC reads 1.18 fold enrichment (6-mer frequency, TF over GST control).
Still for that read-out and setting: the result for GACATC reads 1.26 fold enrichment (6-mer frequency, TF over GST control); that for CACATA, 1.11 fold enrichment (6-mer frequency, TF over GST control); that for CGTACC, 1.14 fold enrichment (6-mer frequency, TF over GST control).
On the same count and under the same terms, the result for GCTTGG reads 1.04 fold enrichment (6-mer frequency, TF over GST control); that for ACACAC, 1.14 fold enrichment (6-mer frequency, TF over GST control); that for TGCGAC, 1.24 fold enrichment (6-mer frequency, TF over GST control).
Take CCGTCA: the binding signal was 1.18 fold enrichment (6-mer frequency, TF over GST control).

A further experiment deals with SPIB (Homo sapiens, UniProt Q01892 1-262). The description is as above. The conditions noted are these: protein: recombinant; tags: N-terminal GST; dsDNA, one strand shown. The essentials: as §1
Sequence of SPIB (Q01892 whole entry): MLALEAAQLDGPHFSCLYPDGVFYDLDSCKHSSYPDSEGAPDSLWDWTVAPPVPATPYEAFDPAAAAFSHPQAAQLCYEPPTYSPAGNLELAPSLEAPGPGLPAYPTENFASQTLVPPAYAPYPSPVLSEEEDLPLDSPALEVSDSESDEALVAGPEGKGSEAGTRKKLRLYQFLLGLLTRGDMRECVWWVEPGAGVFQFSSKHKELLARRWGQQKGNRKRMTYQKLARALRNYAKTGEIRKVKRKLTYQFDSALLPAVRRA
With CACCCT, the binding signal was 1.16 fold enrichment (6-mer frequency, TF over GST control).
Regarding TGCGGA, the binding signal was 1.29 fold enrichment (6-mer frequency, TF over GST control).
Still for that read-out and setting: the result for CTCACC reads 1.34 fold enrichment (6-mer frequency, TF over GST control).
Same read-out and setting: the result for GCCACT reads 1.06 fold enrichment (6-mer frequency, TF over GST control).
Still for that read-out and setting: with TGTCAC the figure was 1.31 fold enrichment (6-mer frequency, TF over GST control); with GCTACA, 1.24 fold enrichment (6-mer frequency, TF over GST control).
On to CCACAT, for which the binding signal is 1.16 fold enrichment (6-mer frequency, TF over GST control).
Still for that read-out and setting: the result for CACAAC reads 1.23 fold enrichment (6-mer frequency, TF over GST control); that for GGCCTC, 1.18 fold enrichment (6-mer frequency, TF over GST control).
On the same count and under the same terms, the result for GCTACC reads 1.28 fold enrichment (6-mer frequency, TF over GST control); that for ACAACC, 1.28 fold enrichment (6-mer frequency, TF over GST control).
As for CAACAT, the binding signal was 1.14 fold enrichment (6-mer frequency, TF over GST control).
Same read-out and setting: with CAAACT the figure was 1.14 fold enrichment (6-mer frequency, TF over GST control).
Still for that read-out and setting: with TGCATG the figure was 1.14 fold enrichment (6-mer frequency, TF over GST control); with GTCCTT, 1.34 fold enrichment (6-mer frequency, TF over GST control).
Still for that read-out and setting: the result for GGATGC reads 1.28 fold enrichment (6-mer frequency, TF over GST control); that for AGCGAC, 1.16 fold enrichment (6-mer frequency, TF over GST control); that for AACCGG, 1.64 fold enrichment (6-mer frequency, TF over GST control).
With ACCTGA, the binding signal is 1.1 fold enrichment (6-mer frequency, TF over GST control).
The same measure, in the same setting: the result for CCCGGC reads 1.13 fold enrichment (6-mer frequency, TF over GST control).
On the same count and under the same terms, with CCGCCG the figure was 1.16 fold enrichment (6-mer frequency, TF over GST control); with CGTATC, 1.2 fold enrichment (6-mer frequency, TF over GST control); with CACACT, 1.14 fold enrichment (6-mer frequency, TF over GST control).
The same measure, in the same setting: the result for TGGCAG reads 1.12 fold enrichment (6-mer frequency, TF over GST control); that for GTCCTC, 1.21 fold enrichment (6-mer frequency, TF over GST control).
On to GACTAC, for which the binding signal is 1.19 fold enrichment (6-mer frequency, TF over GST control).
The same measure, in the same setting: the result for CCAACA reads 1.01 fold enrichment (6-mer frequency, TF over GST control).
Same read-out and setting: the result for GTACAA reads 1.04 fold enrichment (6-mer frequency, TF over GST control).
Turning to TGCACC, the binding signal is 1.15 fold enrichment (6-mer frequency, TF over GST control).
In the case of CCCCCG, the binding signal was 1.09 fold enrichment (6-mer frequency, TF over GST control).
As to CGACAC, the binding signal was 1.25 fold enrichment (6-mer frequency, TF over GST control).
Still for that read-out and setting: with CTGTCC the figure was 1.27 fold enrichment (6-mer frequency, TF over GST control).
The same measure, in the same setting: the result for GCACCC reads 1.2 fold enrichment (6-mer frequency, TF over GST control); that for GACATC, 1.3 fold enrichment (6-mer frequency, TF over GST control).
The same measure, in the same setting: with CACATA the figure was 1.06 fold enrichment (6-mer frequency, TF over GST control).
Turning to CGTACC, the binding signal was 1.12 fold enrichment (6-mer frequency, TF over GST control).
The same measure, in the same setting: the result for GCTTGG reads 1.16 fold enrichment (6-mer frequency, TF over GST control).
Same read-out and setting: the result for ACACAC reads 1.19 fold enrichment (6-mer frequency, TF over GST control); that for TGCGAC, 1.27 fold enrichment (6-mer frequency, TF over GST control); that for CCGTCA, 1.2 fold enrichment (6-mer frequency, TF over GST control).
